# Experimental data: PubChem BioAssay (EPA / NIEHS)
# Calls of active or inactive are those of the source. How the source made its calls: active means hit-call score of the fitted dose curve at least 0.9, where 1 is the maximum; inactive means score below 0.9.
# Assay: ATG_NF_kB_CIS: Attagene CIS-FACTORIAL HepG2 Assay for human Nuclear Factor Kappa B (NF-kB) (AID 2282991)
# Settings: HepG2 Attagene cis-factorial NF-kB reporter mRNA; actives raise or lower the signal
# Procedure, shortened: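 Readout is reporter transcript level, gain or loss versus DMSO, measured 24 h post-dose via RT-PCR, fluorescent labelling and capillary electrophoresis. Human HepG2 liver cells carried transiently transfected CIS reporter constructs reflecting endogenous factors.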
Structure (SMILES),outcome,AC50
Nc1ccc(-c2ccc(N)c(N)c2)cc1N,inactive,
CCOP(O)OCC,inactive,
C#CC1(O)CCCCC1,inactive,
CCC(C)c1cc(C(C)(C)C)cc(-n2nc3ccccc3n2)c1O (configuration not stated),inactive,
COC(=O)c1ccccc1S(=O)(=O)NC(=O)Nc1nc(C)cc(C)n1,inactive,
Nc1ccccc1C(=O)OCCc1ccccc1,inactive,
N#Cc1cccc(C#N)c1,inactive,
O=C(O)CCCc1ccc(N(CCCl)CCCl)cc1,inactive,
Nc1cc(Cl)cc(Cl)c1,inactive,
COc1ncc(F)c2nc(S(=O)(=O)Nc3c(F)cccc3F)nn12,inactive,
COC(C)(C)CCC[C@H](C)C/C=C/C(C)=C/C(=O)OC(C)C,inactive,
[CH3][Sn]([CH3])([Cl])[Cl],inactive,
CCc1cccc(C)c1N(C(=O)CCl)[C@@H](C)COC,inactive,
O=P1(NCCCl)OCCCN1CCCl (configuration not stated),inactive,
CC(Cc1ccc(C(C)(C)C)cc1)CN1C[C@@H](C)O[C@@H](C)C1 (some centres not stated),,21 µM (active)
O=C(O)c1cc[c]([Hg][Cl])cc1,inactive,

Structure (SMILES),outcome,AC50
Clc1ccc(-c2ccccc2)cc1,inactive,
CN(C)C(=O)C(c1ccccc1)c1ccccc1,inactive,
C=CCc1ccc(OC(=O)Cc2ccccc2)c(OC)c1,,114 µM (active)
O=P(O)(Oc1ccccc1)Oc1ccccc1,inactive,
CC1CCCC1.[C-]#[O+].[C-]#[O+].[C-]#[O+].[Mn],inactive,
O=C(O)COc1ccccc1,inactive,
CCC(=O)c1ccc(Cl)cc1,inactive,
Cc1ccc(N(SC(F)(Cl)Cl)S(=O)(=O)N(C)C)cc1,inactive,
CC1(C)CC(=O)CC(C)(C)N1[O],inactive,
SCc1ccco1,inactive,
O=CNC(N1CCN(C(NC=O)C(Cl)(Cl)Cl)CC1)C(Cl)(Cl)Cl (configuration not stated),inactive,
Oc1cc(Cl)ccc1Cl,inactive,
O=[N+]([O-])c1cc(C(F)(F)F)c(Cl)c([N+](=O)[O-])c1Cl,,3.71 µM (active)
C[C@]12CCC(=O)C(O)=C1CC[C@@H]1[C@@H]2CC[C@]2(C)C(=O)CC[C@@H]12,inactive,
CSc1nc(N=[N+]=[N-])nc(NC(C)C)n1,inactive,

# Assay: ATG_NRF2_ARE_CIS: Attagene CIS-FACTORIAL HepG2 Assay for human Nuclear Factor Erythroid 2 Related Factor 2 (NFR2) response to Antioxidant Response Elements (ARE) (AID 2282992)
# Settings: HepG2 Attagene ARE/NRF2 reporter, transcription factor activity; actives raise or lower the signal
# Procedure, shortened: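 HepG2 cells transiently transfected with multiplexed cis-element reporter constructs, 24 h after chemical dosing; reporter mRNA quantified by RT-PCR, fluorescent primer extension, HpaI digestion and capillary electrophoresis. Bidirectional fit relative to DMSO.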
Structure (SMILES),AC50,outcome
Nc1ccc(-c2ccc(N)c(N)c2)cc1N,14 µM (active),
CCOP(O)OCC,,inactive
C#CC1(O)CCCCC1,,inactive
[CH3][Sn]([Cl])([Cl])[Cl],57.6 µM (active),
Nc1c(Cl)c(Cl)c(Cl)c(Cl)c1Cl,38.1 µM (active),
COC(=O)c1ccccc1S(=O)(=O)NC(=O)Nc1nc(C)cc(C)n1,,inactive
Nc1ccccc1C(=O)OCCc1ccccc1,13.1 µM (active),
N#Cc1cccc(C#N)c1,,inactive
O=C(O)CCCc1ccc(N(CCCl)CCCl)cc1,,inactive
COC(C)(C)CCC[C@H](C)C/C=C/C(C)=C/C(=O)OC(C)C,52.8 µM (active),
[CH3][Sn]([CH3])([Cl])[Cl],63.8 µM (active),
BrCBr,,inactive
O=P1(NCCCl)OCCCN1CCCl (configuration not stated),,inactive
CC(Cc1ccc(C(C)(C)C)cc1)CN1C[C@@H](C)O[C@@H](C)C1 (some centres not stated),35.9 µM (active),
O=C(O)c1cc[c]([Hg][Cl])cc1,11.1 µM (active),
C[N+](C)(C)CC(=O)O,,inactive
Clc1ccc(-c2ccccc2)cc1,149 µM (active),
CN(C)C(=O)C(c1ccccc1)c1ccccc1,,inactive
C=CCc1ccc(OC(=O)Cc2ccccc2)c(OC)c1,11 µM (active),
CC1CCCC1.[C-]#[O+].[C-]#[O+].[C-]#[O+].[Mn],,inactive
O=C(O)COc1ccccc1,,inactive
[Cl][Sb]([Cl])[Cl],1.72 µM (active),
CCC(=O)c1ccc(Cl)cc1,,inactive
Cc1ccc(N(SC(F)(Cl)Cl)S(=O)(=O)N(C)C)cc1,13.9 µM (active),
CC1(C)CC(=O)CC(C)(C)N1[O],19.8 µM (active),
Oc1cc(Cl)ccc1Cl,,inactive
O=[N+]([O-])c1cc(C(F)(F)F)c(Cl)c([N+](=O)[O-])c1Cl,1.3 µM (active),
C[C@]12CCC(=O)C(O)=C1CC[C@@H]1[C@@H]2CC[C@]2(C)C(=O)CC[C@@H]12,13.8 µM (active),
O=[N+]([O-])O.O=[N+]([O-])O.[Cd],4.12 µM (active),

# Assay: ATG_Oct_MLP_CIS: Attagene CIS-FACTORIAL HepG2 Assay for human Octamer-Binding Transcription Factor (Oct) (AID 2282993)
# Settings: HepG2 Attagene cis-factorial Oct reporter, mRNA; actives raise or lower the signal
# Procedure, shortened: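 Cells of the HepG2 line express promoter-controlled reporter sequences whose mRNA levels, after 24 h treatment, are measured by RT-PCR and capillary electrophoresis. Increases and decreases are scored relative to DMSO.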
Structure (SMILES),outcome,AC50
CCOP(O)OCC,inactive,
C#CC1(O)CCCCC1,inactive,
O=c1[nH]c(Cl)c(Cl)cc1Cl,inactive,
CCC(C)c1cc(C(C)(C)C)cc(-n2nc3ccccc3n2)c1O (configuration not stated),inactive,
Nc1c(Cl)c(Cl)c(Cl)c(Cl)c1Cl,inactive,
COC(=O)c1ccccc1S(=O)(=O)NC(=O)Nc1nc(C)cc(C)n1,inactive,
Nc1ccccc1C(=O)OCCc1ccccc1,inactive,
N#Cc1cccc(C#N)c1,inactive,
Nc1cc(Cl)cc(Cl)c1,inactive,
COC(C)(C)CCC[C@H](C)C/C=C/C(C)=C/C(=O)OC(C)C,inactive,
O=P1(NCCCl)OCCCN1CCCl (configuration not stated),inactive,
O=C(O)c1cc[c]([Hg][Cl])cc1,,6.74 µM (active)
C[N+](C)(C)CC(=O)O,inactive,
O=S(=O)(c1ccccc1)c1ccccc1,inactive,
CN(C)C(=O)C(c1ccccc1)c1ccccc1,inactive,
C=CCc1ccc(OC(=O)Cc2ccccc2)c(OC)c1,inactive,
O=P(O)(Oc1ccccc1)Oc1ccccc1,inactive,
CC1CCCC1.[C-]#[O+].[C-]#[O+].[C-]#[O+].[Mn],inactive,
[Cl][Sb]([Cl])[Cl],inactive,
Cc1ccc(N(SC(F)(Cl)Cl)S(=O)(=O)N(C)C)cc1,,17.7 µM (active)
CC1(C)CC(=O)CC(C)(C)N1[O],inactive,
SCc1ccco1,inactive,
O=CNC(N1CCN(C(NC=O)C(Cl)(Cl)Cl)CC1)C(Cl)(Cl)Cl (configuration not stated),inactive,
Oc1cc(Cl)ccc1Cl,inactive,
O=[N+]([O-])c1cc(C(F)(F)F)c(Cl)c([N+](=O)[O-])c1Cl,inactive,
C[C@]12CCC(=O)C(O)=C1CC[C@@H]1[C@@H]2CC[C@]2(C)C(=O)CC[C@@H]12,inactive,
CSc1nc(N=[N+]=[N-])nc(NC(C)C)n1,inactive,
